In all, about 150,000 compounds went through this assay and about 540 (0.36%) showed an effect of 50% or more. What follows is part of a selection rich in strong results, with near analogues and random picks from the rest.

In general, % Inhibition refers to the drop in the measured response relative to a control, in per cent.

This test has as its system Plasmodium falciparum. Kind of test: Primary screen in NF54 nanoGlo assay, in single point, at 2uM, 72h; a lower Z score goes with more inhibition. Format: functional, Erythrocyte. The following applies: timepoint 72 hour.
Consider `CCCN1CCC(NCc2ccc(-c3cccc(Cl)c3Cl)o2)CC1`, for which the “% Inhibition” value worked out at 55% and the Z score is on record as -11.87.

With `Oc1cc(-c2ccc(F)cc2)nn1-c1nc2ccccc2[nH]1`, the “% Inhibition” value was 36% and the Z score came to -4.09.

Take `Cc1nnc(-c2ccco2)c2cn(-c3ccc(Cl)cc3)nc12`: the “% Inhibition” value amounted to 69% and the Z score was 1.

`Cn1nc(NC(=O)c2ccccc2)c2c1CCN(C(=O)C1CCC1)C2`: the “% Inhibition” value is reported as -10% and the Z score is listed as 0.86.

Turning to `Cc1nc[nH]c1CN(Cc1c(C)nn(C)c1C)C(C)C`, the “% Inhibition” value is recorded as -7% and the Z score was 0.99.

For the molecule `COc1ccc(N2C(=O)c3ccccc3[C@@H]2c2cn(C)c3ccccc23)cc1`, the “% Inhibition” value was 7% and the Z score was determined as -0.85.

Regarding `Cn1nccc1[C@@H]1CN(C(=O)NCc2ccon2)CCO1`, the “% Inhibition” value turned out to be -3% and the Z score was 0.43.

For `C[C@@H](NCCCn1ccnc1)c1ccc(Cl)cc1`, the “% Inhibition” value was -4% and the Z score came out at 0.5.

For `O=C(Nc1nc2cccc(Cl)c2o1)c1cccc(F)c1`, the “% Inhibition” value is recorded as 89% and the Z score is given as -8.47.

With `Cc1nc(-c2ccccc2)cc(N2CCN(CCc3ccccc3)CC2)n1`, the “% Inhibition” value was determined as 0% and the Z score is listed as 0.

Consider `C=C(C)C(=O)Nc1ccc(Cc2ccc(NC(=O)C(=C)C)c(O)c2)cc1O`, for which the “% Inhibition” value was 0% and the Z score was determined as -0.04.

As for `Cc1nn(-c2ccccc2Cl)c(O)c1C(c1ccsc1)c1c(C)nn(-c2ccccc2Cl)c1O`, the “% Inhibition” value was 6% and the Z score is given as -0.74.

In the case of `CCc1cc(NC(=O)N[C@@H](C)c2nc(C(F)(F)F)no2)n(C)n1`, the “% Inhibition” value is on record as -7% and the Z score came to 1.

For `CC1=C(C(=O)Nc2ccccc2)[C@H](c2ccc(Cl)cc2)c2c(n(C)c(=O)n(C)c2=O)N1`, the “% Inhibition” value is -3% and the Z score came to 0.36.

Turning to `CC(C)[C@@H](C(=O)NCc1cccc(C(F)(F)F)c1)N1CCCS1(=O)=O`, the “% Inhibition” value is -4% and the Z score is on record as 0.83.

In the case of `COCCN1CC[C@H](CN(C)S(=O)(=O)Cc2ccc(Cl)cc2)C1`, the “% Inhibition” value is -6% and the Z score worked out at 1.12.

For the molecule `COc1cc(NC(C)(C)CN2CCOCC2)ncn1`, the “% Inhibition” value is reported as -11% and the Z score was 0.99.

As to `Cc1cc(F)ccc1C(=O)NCc1nnc(C)n1C1CC1`, the “% Inhibition” value is listed as -2% and the Z score is listed as 0.34.

Consider `CC(C)c1nccn1CC(=O)N(C)[C@@H](C)c1ccc(F)c(F)c1`, for which the “% Inhibition” value is on record as -1% and the Z score is 0.13.

For the molecule `Cc1cc(C)c(C(=O)NCC#C[C@@H]2CCCCO2)c(C)n1`, the “% Inhibition” value is on record as -23% and the Z score came out at 2.49.

As for `O=C(N[C@H](c1ccccc1F)C1CCCC1)C1CCN(C(=O)c2ccco2)CC1`, the “% Inhibition” value is -9% and the Z score worked out at 0.87.

On to `COc1ccc(CC(=N)Nc2cc3cc(OC)c(OC)cc3c(Cc3ccc(OC)c(OC)c3)n2)cc1OC`, for which the “% Inhibition” value was 85% and the Z score was -9.78.

Consider `Cc1nc(CCNc2nc(-c3ccccn3)nc3c2CCNCC3)no1`, for which the “% Inhibition” value is on record as -2% and the Z score amounted to 0.27.

For `CC[C@@H](c1ccccn1)n1cc(-c2cc(CN(C)C)cs2)nn1`, the “% Inhibition” value is given as -6% and the Z score is 0.72.

In the case of `CN(Cc1cnc2ccccc2c1)c1cnn(C)c1`, the “% Inhibition” value is 1% and the Z score amounted to -0.16.

As for `Cc1cc(C(=O)N[C@H]2CCOC[C@@H]2OCc2ccccc2)c(C)n1C`, the “% Inhibition” value is 8% and the Z score stood at -1.34.

As to `Cn1c(C(=O)N2CC[C@H](N)C2)ccc1-c1ccccc1Br`, the “% Inhibition” value is given as 0% and the Z score amounted to 0.05.

With `O=C1NCCN1CCN1CCc2[nH]ncc2C1`, the “% Inhibition” value was -10% and the Z score is listed as 1.34.

For `CCC1=C(c2ccc(C)cc2)S(=O)(=O)N=C1N1CCC(C(=O)NCCCc2ccccc2)CC1`, the “% Inhibition” value is -9% and the Z score is reported as 1.6.

Take `Cc1ccncc1CN(C)C(=O)[C@]1(O)CCc2cc(Br)ccc2C1`: the “% Inhibition” value is reported as -5% and the Z score stood at 1.08.

Turning to `COc1ccccc1-n1c(=O)n(C2CCCC2)c(=O)c2c1ncn2Cc1ccccc1Cl`, the “% Inhibition” value was 37% and the Z score was found to be -4.79.

On to `Cc1cccnc1CCNC(=O)N(C)[C@@H](C)c1ccncn1`, for which the “% Inhibition” value is -6% and the Z score is given as 1.12.

As to `Cc1ccc(CNC(=O)CCNc2c(-c3cccc(F)c3)nc3cnccn23)o1`, the “% Inhibition” value came out at -18% and the Z score is reported as 2.57.

As for `CNC(=O)[C@@H]1CCCN1C(=O)CNC(=O)c1cccc2c1OCC2`, the “% Inhibition” value is -5% and the Z score is 0.71.

Take `CCN(CC)C(=O)c1cnc2snc(C)c2c1N1CCC(C(=O)Nc2ccc(Br)c(C)c2)CC1`: the “% Inhibition” value is reported as 1% and the Z score was determined as -0.18.

As to `CCOc1ccc(-[n+]2cc(-c3ccccc3)n3c2CCC3)cc1`, the “% Inhibition” value was determined as 68% and the Z score was found to be -6.48.

For `CCOc1ccc(Cl)cc1-c1cc(C)n[nH]c1=O`, the “% Inhibition” value was -8% and the Z score stood at 1.52.

On to `CCc1nc2c(c(OC3CCN(C(=O)c4ccn(CC)n4)CC3)n1)CCOCC2`, for which the “% Inhibition” value was -11% and the Z score is given as 1.12.

Turning to `O=C(NCCN1CCCCC1)c1n[nH]c2c1CCc1ccccc1-2`, the “% Inhibition” value was found to be 52% and the Z score is on record as -0.47.

With `CCCCN(CCCNC(=O)[C@H]1CCCN(c2ncnc3onc(C)c23)C1)Cc1ccccc1`, the “% Inhibition” value turned out to be 5% and the Z score is on record as -0.69.

For `N[C@H]1C[C@@H](c2cc(N3CCN(C4CCCCC4)CC3)nc(N3CCCC3)n2)C1`, the “% Inhibition” value is given as 56% and the Z score is given as -8.12.

Turning to `COc1ccc(-c2c(-c3ccc(C)c(C)c3)[nH]c3c2c(=O)[nH]c(=O)n3C)cc1`, the “% Inhibition” value was -4% and the Z score turned out to be 0.68.

The values are drawn from ChEMBL document CHEMBL4888484, “Replenishing the malaria drug discovery pipeline: Screening and hit evaluation of the MMV Hit Generation Library 1 (HGL1) against asexual blood stage Plasmodium falciparum ,using a nano luciferase reporter read-out” (2022).
